Reference: paper PMC4336329 (PLoS ONE, 2015)
In all, about 310,000 compounds went through this assay and about 14,000 (4.5%) showed an effect of 50% or more. The effect is printed as a negative number. The full list was thinned out, with strong results kept by preference.

What follows are molecules tested against human ether-à-go-go-related gene (hERG) potassium channel (human, UniProt Q12809) (assay: primary screen, population patch clamp on CHO cells stably expressing hERG; higher = less effect of the substance).
Sequence of human ether-à-go-go-related gene (hERG) potassium channel (Q12809 whole entry, looked up): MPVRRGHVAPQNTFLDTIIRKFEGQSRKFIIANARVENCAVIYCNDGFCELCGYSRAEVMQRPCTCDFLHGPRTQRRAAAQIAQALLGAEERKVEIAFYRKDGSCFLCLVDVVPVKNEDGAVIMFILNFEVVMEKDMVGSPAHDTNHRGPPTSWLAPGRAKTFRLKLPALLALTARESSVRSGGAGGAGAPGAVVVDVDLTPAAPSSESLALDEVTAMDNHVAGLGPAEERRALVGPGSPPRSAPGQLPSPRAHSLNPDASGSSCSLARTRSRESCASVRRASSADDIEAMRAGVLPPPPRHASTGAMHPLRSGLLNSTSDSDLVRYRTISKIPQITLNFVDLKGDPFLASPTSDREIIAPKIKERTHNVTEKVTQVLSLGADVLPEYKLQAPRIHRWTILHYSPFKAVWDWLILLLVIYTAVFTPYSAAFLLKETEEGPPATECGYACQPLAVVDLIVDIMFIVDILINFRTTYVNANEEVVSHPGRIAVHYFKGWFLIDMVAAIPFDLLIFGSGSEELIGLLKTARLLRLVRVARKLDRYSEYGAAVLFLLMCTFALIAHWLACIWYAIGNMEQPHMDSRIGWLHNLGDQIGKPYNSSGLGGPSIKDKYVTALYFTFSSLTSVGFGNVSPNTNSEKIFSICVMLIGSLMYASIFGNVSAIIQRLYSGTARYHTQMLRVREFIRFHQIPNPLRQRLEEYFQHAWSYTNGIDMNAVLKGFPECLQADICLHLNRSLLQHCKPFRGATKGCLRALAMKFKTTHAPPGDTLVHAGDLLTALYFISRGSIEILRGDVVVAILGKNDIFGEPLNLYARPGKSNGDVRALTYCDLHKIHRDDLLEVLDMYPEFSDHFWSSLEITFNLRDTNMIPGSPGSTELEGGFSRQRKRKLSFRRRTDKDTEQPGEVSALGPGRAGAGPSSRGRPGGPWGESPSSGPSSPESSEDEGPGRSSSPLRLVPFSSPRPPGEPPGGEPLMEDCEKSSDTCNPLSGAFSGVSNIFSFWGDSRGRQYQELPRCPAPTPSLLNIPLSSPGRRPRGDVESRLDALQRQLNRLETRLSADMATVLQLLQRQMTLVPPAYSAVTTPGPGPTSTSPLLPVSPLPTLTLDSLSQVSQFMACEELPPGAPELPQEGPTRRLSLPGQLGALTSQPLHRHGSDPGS
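Further: peak tail current of the secondary pulse compared with the same well before compound.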

SMILES | hERG current change (%, negative = inhibition) at 10uM [%]
O=C(CN1CCN(S(=O)(=O)c2ccccc2C(F)(F)F)CC1)NCc1cccs1 | -68.1
O=C(N/C(=C\c1ccc([N+](=O)[O-])cc1)C(=O)N1CCCCC1)c1ccc(Br)o1 | -72
Cc1cc(C(=O)NNc2c(Cl)cccc2Cl)no1 | 3.46
O=C(CN(C(=O)CCC(=O)Nc1ccccn1)c1ccc2c(c1)OCCO2)NCCc1ccccc1 | 2.29
Cc1nnc(SCc2cc(=O)[nH]c(/N=C(\N)Nc3ccccc3Sc3ccccc3)n2)s1 | -11.1
CN1C(C(=O)NCCc2cccs2)CC2Cn3c(nc4cc5ccccc5cc43)C21 (centres unmarked) | -65.9
CCCCCCCCCCCCCCCC[n+]1cccc(C(=O)N(CC)CC)c1.[Br-] | -69.7
Cc1cc(NCCCN2CCOCC2)n2ncc(-c3ccc(Cl)cc3)c2n1 | 0.66
Cc1cc(C)nc(SCc2ccc([N+](=O)[O-])cc2)n1 | -17
Cc1c(C)n(CCc2ccccc2)c2ncnc(NCCCO)c12 | -40.1
CCOC(=O)C1CCCN(CC(O)COCc2ccc3c(c2)OCO3)C1 (centres unmarked) | -23.5
CCOCCCNC(=O)c1cn(CC)c2ccc(S(=O)(=O)N(C)C3CCCCC3)cc2c1=O | -55.7
N#CCn1nnc(-c2ccc3c(c2)OCO3)n1 | -4.09
CC(C)N1CCC(N2CCN(Cc3cnc(-c4ccccc4)s3)CC2CCO)CC1 (centres unmarked) | -15.6
CCc1nnc(NS(=O)(=O)c2ccc(N=Cc3c(C)[nH]n(-c4cccc(Cl)c4)c3=O)cc2)s1 | 10.4
CCC(C)N(CCNC(=O)CC1Oc2ccccc2NC1=O)C1CCCCC1 (centres unmarked) | -57.7
CC(NC(=O)C1CC1)C(c1cccs1)N1CCN(c2ccccc2)CC1 (centres unmarked) | -0.284
CCc1ccc(OCC(=O)N2CCN(CC(=O)Nc3ccccc3Cl)CC2)cc1 | -80.7
CN1CCC(=NNC(=O)COc2ccc(Cl)cc2)CC1 | 17.4
CON(C)c1nc(Oc2ccc(=O)[nH]n2)nc(N(C)C)n1 | -9.3
Cn1c(NCc2cccs2)nc2ccccc21 | -11.1
COc1cccc(CNC(=O)C2CCN(S(=O)(=O)c3ccc(-n4cnnn4)cc3)CC2)c1 | -57.3
O=C(Nc1ccc(Cl)cc1)C(Cl)C(=O)c1ccccc1 (centres unmarked) | -3.81
COc1ccc(C(=O)Nc2cc(-c3nn4c(C)nnc4s3)ccc2C)cc1 | -41.8

SMILES | hERG current change (%, negative = inhibition) at 10uM [%]
Cc1ccc(S(=O)(=O)N2CCCC2)cc1C(=O)N1CCN(Cc2ccccc2)CC1 | -8.29
O=C(CO/N=C/c1ccc(OC(F)F)cc1)NCc1ccc(F)cc1 | -79.2
COc1ccc(OC(=O)c2cn(C)nc2C(F)(F)F)cc1 | -1.05
Cl.O=[N+]([O-])c1ccc(OCC(O)CNC2CCCC2)cc1 (centres unmarked) | -76.2
Cc1ccc(Oc2ncc(CN3CCOCC3)s2)cc1 | 3.3
CCc1ccc(-n2c(=O)c3ccc(C(=O)NCCc4ccccc4)cc3n(CC(N)=O)c2=O)cc1 | 14.6
CCCCC(O)CN1CCC(c2ccccc2)CC1 (centres unmarked) | -56.6
COc1cc(/C=C/C(=O)Nc2ccccc2C(F)(F)F)cc(OC)c1OC | -5.76
CCCCN(CCCC)c1cc(C)nc(-c2ccccc2O)n1 | 16.8
Cc1ccc(-c2cc(C(=O)NCCCN3CCOCC3)c3ccccc3n2)cc1C | 0.698
COc1ccc(/C=C/C(=O)OCC(=O)Nc2cc(C(N)=O)cc(C(N)=O)c2)cc1 | 18.2
CCN1CCN(Cc2ccccc2NC(=O)Nc2ccc(C)cc2)CC1 | -0.992
CN(C)CCOc1ncnc2c1oc1ccccc12 | -13.5
CCOC(=O)N1CCN(C(=O)COC(=O)C2CCN(S(=O)(=O)c3ccc(C)c(C)c3)CC2)CC1 | -62.1
CCC(=O)N1CCc2cc(S(=O)(=O)N3CCCCCC3)ccc21 | 12.6
CC(=O)c1ccc(N2CCN(C(=O)C3CCN(S(=O)(=O)c4ccc(F)cc4)CC3)CC2)cc1 | -52.6
Cc1cc(C)c(C#N)c(SCc2ccccc2C)n1 | 17.7
O=C(Nc1nc(COc2ccccc2)cs1)c1ccccc1F | 24.9
COc1ccccc1-c1noc(CCC(=O)Nc2cc(C(F)(F)F)ccc2Cl)n1 | -3.68
S=C(NCC1CCCO1)N1CCN(c2ccccc2)CC1 (centres unmarked) | 23.5
CCCCn1c(CCCNC(=O)CC)nc2ccccc21 | -37.3
CCc1noc(C)c1C(=O)OCC(=O)NC(=O)c1ccccc1OC | 12.5
CC(C)CN(CCNC(=O)CN1N=C(c2ccc(Cl)cc2)CCC1=O)CC(C)C | -42.4
